# Only some compounds are listed: those with a hit (about 2.7% of all), similar ones and a draw of the others.
# HepG2 tox – kills HepG2 cells in TGF-b inhibitor counter-screen; HepG2 CAGA-GFP viability, ATP luminescence, 18 h; Potency, µM (top dose mostly 46.1 µM), inactives show at the highest dose activity change, negative = cytotoxicity, most hits filed as cytotoxic; 410,000 compounds, 0.76% hits
#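 CellTiter-Glo luminescence gave cytotoxicity after 18 hours at 37 degrees C. The cells were HepG2 CAGA-GFP in 1% FBS DMEM, stimulated with 500 pg/mL TGF-beta after compound addition. %Activity was normalised to no-cell wells (complete cell-killing) and DMSO (no toxicity), and curves were fitted and classified.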
# TGFb inhibitor – blocks TGF-b signaling. 410,000 compounds, 1.2% hits. HepG2 CAGA-GFP TGF-b/SMAD3 reporter, GFP fluorescence, 18 h; TGF-beta stimulated, 500 pg/mL final. Potency, µM (top dose mostly 46.1 µM), for the others: at the top dose activity, negative = inhibition, most hits filed as inhibitors; also: % is scaled to controls: 0 for no effect and ±100 for the full control effect; nearly all actives have a fitted effect of over 65% in size
#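 HEPG2 CAGA-GFP reporter cells (1000/well, DMEM with 1% FBS) received compounds, then recombinant TGF-beta at 500 pg/mL final for 18 hours at 37 degrees C. Per-cell GFP summed per well was normalised to unstimulated and stimulated DMSO controls before curve fitting.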
# ATXN viability – viability counter-screen for ATXN expression inhibitors | S2 cells (HEK-293 line with an ATXN2-luciferase reporter) viability, CellTiter-Fluor protease fluorescence, 24 h | Potency, µM (doses to about 56.7 µM), actives largely listed as cytotoxic | 400,000 compounds, 0.49% hits | AID 651635; also: nearly all actives have a fitted effect of over 40% in size
# ATXN2 expr inh – inhibitors of ATXN2 expression; HEK-293 ATXN2-luciferase reporter, luminescence, 24 h; Potency, µM (series often up to 57 µM), inactives show at the highest dose activity change, negative = inhibition, hits mostly inhibitors; 360,000 compounds, 0.72% hits; AID 1745845; also: % is scaled to controls: 0 for no effect and ±100 for the full control effect; nearly all actives have a fitted effect of over 55% in size
#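 qHTS (up to 57 uM final) was run with 24 h compound exposure of reporter cells at 37 °C. Each well was multiplexed: SteadyGlo luminescence measured ATXN2-luciferase expression after a fluorogenic Gly-Phe-AFC viability readout (25 uM final).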
# ALOX12 inh – ALOX12 (human) lipoxygenase inhibition; P18054; purified 12hLO, xylenol orange hydroperoxide absorbance; Potency, µM (doses to about 108 µM), inactives show top-dose activity change, negative = inhibition, most hits filed as inhibitors; 580,000 compounds, 1.1% hits; AID 1671190; also: % is scaled to controls: 0 for no effect and ±100 for the full control effect
#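 Purified human 12hLO (150 nM final) in 25 mM Hepes, 0.01% Triton X-100, pH 7.0 was preincubated 15 min at room temperature with compound. Then 40 uM arachidonic acid was added, 30 min. Hydroperoxide was read by Fe-XO absorbance ratio 573/405 nm.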
# * hit, by the source's call; i = inactive; ? = inconclusive; / = not tested or not shown; ! = repeats disagree; [ ] = remark or other dose. Calls follow the shape of the dose curve; as a rule, active = well fitted curve in the direction sought with a large enough effect; inconclusive = small, poorly fitted or top-dose-only effect, or another doubt; inactive = no such curve, though single readings can be large; an effect the other way counts as inactive or inconclusive. Potency is read from the fitted curve at half-maximal effect.
SMILES,HepG2 tox,TGFb inhibitor,ATXN viability,ATXN2 expr inh,ALOX12 inh
Cc1ccc(S(=O)(=O)/N=C2\C=C(Nc3cccc(C(=O)O)c3)C(=O)c3ccccc32)cc1,-111%,13µM*,?,?,-17%
COC(=O)C1=C(C)OC(N)=C(C#N)C1c1ccc(-c2ccccc2)cc1 (stereo not given),/,/,/,/,35µM*
c1ccc(CNc2nc(NCc3ccccc3)c3sccc3n2)cc1,-27%,?,?,0%,?
Cc1noc(C(C)N(C)C(=O)c2cc(COc3ccccc3F)[nH]n2)n1 (stereo not given),/,/,/,/,-2%
Nc1nc(N)c2cc(S(=O)(=O)c3cccc(C(F)(F)F)c3)ccc2n1,1.3µM*,-19%,i,/,-13%
CC(C)NC(=O)c1onc(CSc2ccc(F)c(F)c2)c1C(=O)NC(C)C,-4%,?,i,-17%,-10%
CC(=O)c1cccc(NC(=O)COC(=O)c2ccc(S(C)(=O)=O)c([N+](=O)[O-])c2)c1,-105%,10µM*,i,18%,0%
CCc1nnc(NC(=O)C(NS(=O)(=O)c2ccc3c(c2)OCCO3)C(C)C)s1 (stereo not given),-19%,1%,i,4%,35µM*
CN1CCN(C2Cc3cc(F)ccc3Sc3ccc(Cl)cc32)CC1 (stereo not given),-105%,32µM*,?,/,11%
Cc1ccccc1-n1ncc2c1NC(=O)CC21C(=O)Nc2cccc(Cl)c21 (stereo not given),/,/,/,/,-26%
O=C(N(Cc1cccs1)c1cccc(C(F)(F)F)c1)C12CC3CC(CC(C3)C1)C2,/,/,/,/,-22%
CC1CCC2(CC1)NC(=S)N(c1ccccc1)N2 (stereo not given),-14%,-13%,i,-8%,?
C=CCNc1nc(-c2cc3ccccc3o2)cs1,-2%,5%,i,63%,50µM*
COc1ccc(CNC(=S)NCc2ccc(Cl)cc2)cc1OC,-22%,-5%,i,-27%,50µM*
Cc1ccc(-c2cn3nc(C)c(C)nc3n2)cc1,-30%,14%,/,6.3µM*,?
COc1cc(OC)c(/C=N/n2c(C3CCCCC3)n[nH]c2=S)c(OC)c1,-14%,-13%,i,-3%,?
Cc1nn(-c2ccccc2)c(N2CCCC2)c1/C=N/NC(=S)Nc1cc(C(F)(F)F)ccc1Cl,16%,6%,?,9%,?
CC(=O)c1cccc(Nc2nc3ccccc3nc2NS(=O)(=O)c2ccc(C)c(C)c2)c1,/,/,/,/,1%
CCOC(=O)N1CCN(Cc2cc(Cl)c3cccnc3c2O)CC1,-19%,?,?,3.5µM*,?
CC(=O)N(C)c1ccc(NC(=O)CC2C=CCC2)cc1 (stereo not given),/,/,/,/,8%
O=C1C2=C(Nc3ccccc3SC2c2ccc(C(F)(F)F)cc2)c2ccccc21 (stereo not given),-53%,11µM*,/,?,4%
CCOC(=O)c1cnc(SCC(=O)Nc2ccc(C)cc2Cl)nc1N,/,/,/,/,16%
COc1ccc(C2c3[nH]c4ccccc4c3CCN2C(=O)CCC2CCCC2)cc1 (stereo not given),-21%,?,/,/,-26%
CCc1ccc(S(=O)(=O)/N=C2\C=C(Nc3ccc(C(=O)O)cc3)C(=O)c3ccccc32)cc1,-109%,16µM*,?,?,-22%
O=C(NC(NC(=S)Nc1cccc(Cl)c1)C(Cl)(Cl)Cl)OCc1ccccc1 (stereo not given),11µM*,6.3µM*,?,?,?
SMILES,HepG2 tox,TGFb inhibitor,ATXN viability,ATXN2 expr inh,ALOX12 inh
Nc1ccc(/C=C/c2ccc3ncccc3c2)cc1,7.1µM*!,?,i,/,0%
O=C1CC(C(=O)NC2CCCCC2)C(c2ccccc2)O1 (stereo not given),4%,-20%,i,5%,0%
Nc1cccc(COCC(F)(F)C(F)F)c1,/,/,/,/,-4%
Cc1cccc(-c2[nH]c(C(C)(C)C)nc2-c2ccc3nccnc3c2)n1,/,/,/,27µM*,-4%[57.4 µM]
O=C(Nc1ccc(N2CCCCC2)cc1)c1ccccn1,-81%,7%,i,1.8µM*,/
Cc1cc(N2C(=O)C(O)=C(C(=O)c3cc4ccccc4o3)C2c2ccc(Br)cc2)no1 (stereo not given),-60%,-15%,i,0%,40µM*
